Over roughly 110,000 compounds, “z-score” has its median near -0.1; the highest 2% begin near 2. The entries come from a sample that favours the highest values as a whole. Active and inactive are the calls of the source.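 The calls were made as follows: active = z-score in the third read window above 3 or below -3; inactive = the rest.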
The compounds below were run against Metabotropic glutamate receptor 8 (Rattus norvegicus) (UniProt P70579) (assay: rat mGluR8 modulators via GIRK flux, primary screen, cell-based, thallium flux, HTS (AID 488969)). Settings: HEK293 rat mGluR8, GIRK (G protein-gated inwardly rectifying potassium channel) thallium flux, FluoZin2; at 10 µM; stronger effect = higher value; submaximal glutamate (EC20) added with thallium.
Sequence of Metabotropic glutamate receptor 8 (Rattus norvegicus) (P70579 whole entry, looked up): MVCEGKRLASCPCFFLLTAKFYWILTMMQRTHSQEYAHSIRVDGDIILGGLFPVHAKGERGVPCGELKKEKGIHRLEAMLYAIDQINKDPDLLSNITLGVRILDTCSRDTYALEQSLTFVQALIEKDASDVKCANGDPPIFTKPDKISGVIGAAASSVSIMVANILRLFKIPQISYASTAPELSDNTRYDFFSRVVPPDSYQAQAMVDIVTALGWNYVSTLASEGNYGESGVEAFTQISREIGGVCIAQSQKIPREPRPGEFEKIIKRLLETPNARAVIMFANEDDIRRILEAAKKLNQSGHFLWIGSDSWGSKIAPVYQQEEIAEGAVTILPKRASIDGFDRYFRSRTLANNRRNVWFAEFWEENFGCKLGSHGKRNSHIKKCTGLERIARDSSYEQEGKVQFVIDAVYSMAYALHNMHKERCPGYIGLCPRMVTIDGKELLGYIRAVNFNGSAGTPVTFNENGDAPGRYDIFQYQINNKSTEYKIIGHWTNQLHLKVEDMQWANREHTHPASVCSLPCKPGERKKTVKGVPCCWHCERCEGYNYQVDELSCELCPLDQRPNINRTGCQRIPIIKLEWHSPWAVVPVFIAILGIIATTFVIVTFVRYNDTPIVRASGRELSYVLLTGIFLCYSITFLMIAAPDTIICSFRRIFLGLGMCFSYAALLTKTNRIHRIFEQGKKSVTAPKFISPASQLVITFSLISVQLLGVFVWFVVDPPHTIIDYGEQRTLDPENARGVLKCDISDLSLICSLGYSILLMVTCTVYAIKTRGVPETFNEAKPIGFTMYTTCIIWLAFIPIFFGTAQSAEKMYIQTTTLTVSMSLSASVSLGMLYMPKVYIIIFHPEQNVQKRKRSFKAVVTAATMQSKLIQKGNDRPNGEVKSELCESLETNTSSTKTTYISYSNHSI

SMILES | z-score
COC(=O)C(CC(C)C)NC(=O)c1ccc([N+](=O)[O-])cc1 (configuration not stated) | 2.03
O=C1/C(=C\Nc2ccc(Cl)cc2)CCN1c1ncccn1 | 0.111
O=C(Nc1nc2c(Cl)cccc2s1)c1ccc(Br)o1 | 0.452
Cc1ccccc1NC1=NC(=S)N(c2ccccc2)C12CCOC(C)(C)C2 (configuration not stated) | 12.6 (active)
CN(C)c1nc(-c2ccccc2)nnc1C(F)(F)F | -0.148
CCn1nc(C(=O)N2CCN(Cc3ccc4c(c3)OCO4)CC2)c2ccccc2c1=O | -0.474
CC1CCN(CCCNC(=O)c2ccc3c(=O)n(CCc4ccccc4)c(=O)[nH]c3c2)CC1 | 4.09 (active)
Cc1c(C(=O)Nc2ccccc2)cn2c(nc3ccccc32)c1C#N | -0.348
CC(=O)Nc1nc(-c2cccs2)cs1 | -0.281
CN(C)C(=O)c1snnc1-c1ccccc1 | -0.386
CCOC(=O)c1c(C)c(C(=O)Nc2cc(OC)ccc2OC)c(C)n1CC | -0.853
O=c1c2ccccc2nc(-c2ccc(Cl)cc2)n1C1CCS(=O)(=O)C1 (configuration not stated) | -0.341
CCCCOc1ccc(-c2nc(=S)[nH][nH]2)cc1 | 0.294
CC1Oc2ccccc2N(CC(=O)NCC2CCCO2)C1=O (configuration not stated) | -0.413
CCc1nc(C)cn1S(=O)(=O)c1cc(Cl)c(OC)cc1Cl | 2.99
FC(F)(F)c1cccc(NC(=S)NCc2ccccc2)c1 | 5.63 (active)
COc1ccc(OC)c(NC(=S)N2CCN(C/C=C/c3ccccc3)CC2)c1 | -0.183
CC(=O)c1c(C)nn(C(C)CC(=O)O)c1C (configuration not stated) | -0.0267
C=CCn1c(N)c(C(=O)Nc2ccc(C)c(C)c2)c2nc3ccccc3nc21 | 0.661
COc1ccc(NC(=S)Nc2ccc3nc(C)c(C)nc3c2)cc1 | -0.104
FC(F)Oc1ccccc1NC(=S)NCc1ccco1 | 0.0626
O=C(Cc1csc(N2CCOCC2)n1)N/N=C/c1ccc(Cl)cc1Cl | -0.885
Cc1ccc(C(=O)NNC(=S)NC(=O)COc2ccccc2)cc1 | 6.25 (active)
O=C(N1CCCCC1)N1CCN(C(=O)N(c2ccccc2)c2ccccc2)CC1 | 3.16 (active)

SMILES | z-score
COc1cc(O)c(C(C)=O)cc1OC | 0.68
CC(=O)Nc1ccc(NC(=O)CSc2ccc(C(F)(F)F)cc2[N+](=O)[O-])cc1 | -0.252
CCOC(=O)C1=C(C)N=c2s/c(=C/c3ccccc3)c(=O)n2C1c1ccc(OC)c(OC)c1 (configuration not stated) | -0.183
CCc1ccc(S(=O)(=O)N(C(=O)c2ccncc2)c2ccc(OC(=O)c3ccncc3)cc2)cc1 | -0.659
Brc1ccc(NCc2cccc3ccccc23)nc1 | -0.475
CCCCCN(C(=O)CN(C)Cc1ccc(OC)cc1OC)c1c(N)n(CCCC)c(=O)[nH]c1=O | 0.0701
Cc1cccc(Nc2nc(NCc3ccco3)c3ccccc3n2)c1 | 0.729
O=C(Nc1cccc(S(=O)(=O)N2CCCC2)c1)c1ccc2c(=O)n3c(nc2c1)CCCCC3 | -1.24
OCc1cn(-c2ccccc2)nc1-c1ccc(-c2nn(-c3ccccc3)cc2CO)cc1 | 0.428
O=C(C1CCCN1S(=O)(=O)c1cccc2cccnc12)N1CCN(c2ccccc2)CC1 (configuration not stated) | -0.0642
NC(=O)CCn1nc(-c2ccc(Cl)cc2)c2ccccc2c1=O | -0.686
Cn1c(=O)oc2cc(S(=O)(=O)NC3CCN(Cc4ccccc4)CC3)ccc21 | -0.316
O=C(NCc1ccco1)c1ccc(COc2cc(Cl)ccc2Cl)cc1 | 0.104
S=C(NCc1ccco1)Nc1ccc(Cl)c(Cl)c1 | 8.32 (active)
COc1ccc2[nH]c3c(Cl)ncnc3c2c1 | -0.502
COc1ccc(Cn2nnnc2C(c2ccccc2Cl)N2CCN(C3CCCC3)CC2)cc1 (configuration not stated) | 1.79
Cn1c(C(=O)NCCCN2CCc3ccccc3C2)cc2c(=O)n(C)c3ccccc3c21 | 0.807
CC(C)(C)c1ccc(C(=O)NC(=S)Nn2cnnc2)cc1 | 3.11 (active)
CCN(CC)S(=O)(=O)c1csc(C(=O)NC2CCCCC2)c1 | 0.101
N#Cc1ccccc1NC(=O)c1ccccc1OCC(=O)Nc1ccc2c(c1)oc1ccccc12 | -0.362
COc1cccc(C(=O)Nc2nc(-c3ccccc3)c(-c3ccccc3)o2)c1 | 7.83 (active)
CCN(C(=O)c1ccco1)c1nc(CC(=O)Nc2ccc(Cl)cc2)cs1 | -0.635
CCCCSc1nc(C)nc2c1c(=O)n(C)c(=O)n2C | -0.303
CCc1ccc(-c2cc(C(=O)NN3CCOCC3)c3ccccc3n2)cc1 | -0.195

SMILES | z-score
CSc1cccc(NC(=O)CN(c2ccccc2)S(=O)(=O)N(C)C)c1 | 3.6 (active)
CC(C)(C)c1ccc(OCC(=O)N/N=C/c2ccsc2)cc1 | 0.2
CC(C)NC(=O)c1nc2ccccc2s1 | 3.05 (active)
CCCn1c(C)cc(/C=C(\C#N)C(=O)OCC(=O)Nc2cc(OC)c(OC)c(OC)c2)c1C | -0.21
CC(=O)NC1(c2nnnn2CCOC(=O)Nc2ccc(Cl)cc2)CCCCC1 | 0.0804
Cc1cc(C)cc(C(=O)n2cnnc2N)c1 | -0.0618
CN=c1scc(-c2cccs2)n1/N=C/c1ccccc1O | 0.0374
COc1cc(CNc2nc(C)c([N+](=O)[O-])c(C)c2C#N)cc(OC)c1 | -0.18
CCc1ccc(S(=O)(=O)c2n[nH]n3c2nc(=O)c2ccccc23)cc1 | 0.475
O=C(O)CCC(=O)NC1CCCCC1NC(=O)CCC(=O)O (configuration not stated) | 2.2
COc1ccc(S(=O)(=O)Nc2cccc(NC(C)=O)c2)cc1 | 0.142
CCOC(=O)c1sc(NC(=O)CN2CCCC2)c(C(=O)OCC)c1C | -0.225
COc1ccc(CCNC(=O)c2ccc(-c3ccc([N+](=O)[O-])cc3)o2)cc1OC | -0.544
CCC(=O)Nc1ccc(N2CCN(Cc3ccccc3)CC2)cc1 | 0.042
Oc1ccc(Br)cc1/C=N/n1cnc2ccccc21 | 2.45
Cc1sc(NC(=O)c2ccc(Br)s2)c(C(N)=O)c1C | 0.0217
Cc1cc(Nc2ccc3c(c2)OCCO3)c2ccccc2n1 | 0.143
CC(=O)Nc1ccc(S(=O)(=O)Nc2nc3ccccc3nc2Nc2ccc(S(N)(=O)=O)cc2)cc1 | -0.462
Cc1cc(C(=O)COc2ncnc3sccc23)c(C)n1C | 2.04
COc1ccc(NC(=O)Nc2cc(C)ccc2OC)cc1 | 2.83
COC(=O)Sc1nc(N2CCOCC2)c2c(c1C#N)CC(C)(C)OC2 | -2.52
CCN(CC)S(=O)(=O)c1ccc(N2CCOCC2)c(NC(=O)Cc2ccccc2)c1 | -0.339
Cc1ccc(S(=O)(=O)N2CCN(c3ccc4nnc(-c5ccccc5)n4n3)CC2)cc1 | -0.183
CCc1cccc2c(C(=O)COC(=O)c3ccc(O)cc3)c[nH]c12 | -0.12

SMILES | z-score
C=CCn1c(-c2csc(-c3ccc(Cl)cc3)n2)n[nH]c1=S | 2.89
S=C(NCCc1ccccc1)N/N=C/c1cccc(Cl)c1Cl | 2.63
COc1c2occc2cc2ccc(=O)oc12 | -0.548
COc1ccc(C(=O)NC(=S)NCCO)cc1Br | 4.72 (active)
O=[N+]([O-])c1ccc(N2CCCCC2)cc1NCCOc1ccccc1 | 0.0562
CCCCSc1nc(O)c(Cc2ccccc2)c(=O)[nH]1 | 0.379
COC(=O)c1sccc1NC(=O)COc1ccccc1Cl | -0.212
COc1ccc(S(=O)(=O)NCc2csc(-c3cccnc3)n2)cc1 | -0.168
COC(=O)c1ccc(/C=N/N2CCN(Cc3ccccc3)CC2)cc1 | -0.196
CC(/C=N/NC(=O)c1cc(-c2ccccc2)nc2ccccc12)=C\c1ccco1 | -0.0414
CCOc1ccccc1Nc1ncccc1C(=O)N1CCCC1 | 1.1
Cc1[nH]n(-c2ccccc2)c(=O)c1N=Nc1cccc(S(=O)(=O)N2CCOCC2)c1 | 0.327
CCn1c(-c2cc(-c3ccc(OC(C)C)cc3)nc3ccccc23)n[nH]c1=S | 1.25
O=C(Nc1ccc2c(c1)OCCO2)C1CCCN(S(=O)(=O)c2cccc3nsnc23)C1 (configuration not stated) | 0.545
CCCCNC(=O)c1ccccc1Cl | -0.135
Cc1ccc(S(=O)(=O)N(CCC(=O)O)Cc2ccc(Cl)cc2)cc1 | -0.125
CS(=O)(=O)N(CC(=O)Nc1ccc(F)c(F)c1)c1cccc([N+](=O)[O-])c1 | 0.348
O=C(NCc1ccco1)c1ccccc1F | 0.717
O=C(Nc1nncs1)C1COc2ccccc2O1 (configuration not stated) | 0.542
CCc1ccc(/C=C/C(=O)c2cc(Br)ccc(=O)c2O)cc1 | 2.17
CCN(CC)c1ccc(NC(=O)c2cccnc2)cc1 | -0.663
O=C(c1ccc2snnc2c1)N1CCN(c2ccccn2)CC1 | -0.329
c1ccc(-c2c(-c3ccccc3)n(Cc3ccco3)c3ncnc(NCCCn4ccnc4)c23)cc1 | 2.78
Cc1cc(C(=O)NCCCC(=O)O)c(C)o1 | -0.154

SMILES | z-score
Cc1cccc(C(C)(C)C)c1OCCCCN1CCCC1 | 2.48
Cc1cc(C)n(-c2nc3ccccc3c(=O)n2OCC(N)=O)n1 | -0.254
CCn1c(SCC(=O)Nc2cccc(NC(C)=O)c2)nnc1C(C)C | -0.322
Cc1ccc2nc(SCC(=O)N3CCOCC3)[nH]c2c1 | 0.844
FC(F)(F)c1cccc(NC(=S)Nc2ccc(Cl)cc2Cl)c1 | 1.29
CCOC(=O)c1ccc(N2C(=O)CC(N3CCC(O)(c4ccc(Cl)cc4)CC3)C2=O)cc1 (configuration not stated) | 0.433
CCC(Sc1nc2ccc(C)cc2[nH]1)C(=O)O (configuration not stated) | 0.179
O=C(NCC1CCCO1)C(c1cccs1)N(C(=O)c1ccc(-c2ccccc2)[nH]1)C1CCCC1 (configuration not stated) | -0.0712
Nc1nc(CN2CCCCCC2)nc(Nc2ccccc2)n1 | 0.00781
COc1ccc(OC)c(NC(=O)CSc2nc(C)cs2)c1 | 0.389
Cc1cc([N+](=O)[O-])cc(C)c1OCC(=O)N/N=C/c1ccc(OC(=O)c2ccccc2)cc1 | -0.0495
CCCCn1c(O)c(N=Nc2ccccn2)c2ccccc21 | 2.97
CC1(C)CC(=O)C2=C(C1)NC(=O)CC2c1ccc(F)cc1 (configuration not stated) | -0.481
CC1(C)CN2C(=S)N(c3ccccc3)C(c3ccccc3)N2C1 (configuration not stated) | -0.619
CC1(C(=O)NC23CC4CC(CC(C4)C2)C3)CC1(Cl)Cl (configuration not stated) | -0.368
CCOC(=O)c1c(-c2ccccc2)csc1NC(=O)CCN1C(=O)c2ccccc2C1=O | -0.51
c1ccc(Nc2nc(-c3ccccn3)cs2)cc1 | -0.545
CCNc1nc(NC(C)CC)nc(Oc2ccc(=O)[nH]n2)n1 (configuration not stated) | -0.162
Cc1ccc(Nc2cc(C)nn2-c2nc(C)cc(C)n2)cc1 | 0.547
Cc1ccc(C(=O)OCC(=O)NCc2ccco2)cc1 | -0.195
CCn1c(SCC(N)=O)nc2c(c1=O)C1(CCCC1)Cc1ccccc1-2 | 5.27 (active)

From PubChem BioAssay AID488969 (Vanderbilt High Throughput Screening Facility, 2010)
